# Measurements taken from the supplement of paper PMC3545927.
# Some of the results follow. No count for the full screen is at hand.
# Molecular target: furin, P09958
# Assay: furin cleavage Z-score vs untreated control; higher = more cleavage, active = 3.5 or more, inactive = 1 or less, 8 variable residues between constant flanks
# Experimental: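 Multiplexed peptide-cDNA fusion cleavage assay. 8-mer variable peptides flanked by constant Cys-Ala (N-term) and Ala-Gly-Asn-Ala-Ser-Ala-Ser-Ala (C-term) and conjugated to a cDNA oligonucleotide were bead-immobilised via the N-terminus. They were treated with purified furin at a 1:10 enzyme:substrate ratio in 50 mM HEPES pH 7.5, 1 mM CaCl2, 100 mM NaCl for 7.5, 15 or 30 min. Released cDNA was counted by next-generation sequencing, and log counts versus no-furin controls were lowess-adjusted and converted to robust Z-scores.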
# Sequence of furin, P09958 (P09958 whole entry): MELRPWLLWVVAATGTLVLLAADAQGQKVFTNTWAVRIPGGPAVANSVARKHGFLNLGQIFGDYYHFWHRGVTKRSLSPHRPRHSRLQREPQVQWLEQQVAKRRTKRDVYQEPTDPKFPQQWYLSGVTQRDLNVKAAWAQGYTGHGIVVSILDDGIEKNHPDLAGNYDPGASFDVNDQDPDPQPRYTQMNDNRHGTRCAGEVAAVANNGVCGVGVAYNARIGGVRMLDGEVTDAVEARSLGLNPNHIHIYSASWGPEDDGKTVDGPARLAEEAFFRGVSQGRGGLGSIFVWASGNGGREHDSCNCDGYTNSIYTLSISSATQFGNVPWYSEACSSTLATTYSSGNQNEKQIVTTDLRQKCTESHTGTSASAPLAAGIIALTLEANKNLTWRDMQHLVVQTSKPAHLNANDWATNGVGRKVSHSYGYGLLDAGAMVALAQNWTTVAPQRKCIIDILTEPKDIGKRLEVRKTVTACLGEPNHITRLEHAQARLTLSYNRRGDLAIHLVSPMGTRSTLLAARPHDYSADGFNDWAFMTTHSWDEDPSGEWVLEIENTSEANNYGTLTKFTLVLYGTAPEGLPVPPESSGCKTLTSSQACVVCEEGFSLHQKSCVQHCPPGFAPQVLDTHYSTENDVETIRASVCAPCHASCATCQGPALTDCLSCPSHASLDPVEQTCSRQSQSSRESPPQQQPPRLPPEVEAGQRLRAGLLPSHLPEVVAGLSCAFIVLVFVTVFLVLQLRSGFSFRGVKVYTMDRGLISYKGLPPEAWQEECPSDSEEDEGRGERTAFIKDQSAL
Sequence,furin cleavage Z-score (7.5 min),furin cleavage Z-score (15 min),furin cleavage Z-score (30 min)
CANLEVVTSTAGNASASA [HC2281],0.776 (inactive),-1.12 (inactive),-0.725 (inactive)
CAMKSRLRRTAGNASASA [FS-1035],6.13 (active),6.71 (active),5.42 (active)
CAAKGRAGRSAGNASASA [FS-971],7.82 (active),7.81 (active),6.06 (active)
CAVRGRAGRSAGNASASA [FS-515],1.52,1.9,0.698 (inactive)
CAQLSRAGRSAGNASASA [FS-81],6.21 (active),8.4 (active),8.08 (active)
CAPPSVASSSAGNASASA [HC1258],0.0747 (inactive),0.138 (inactive),0.956 (inactive)
CARCRRTVSMAGNASASA [FS-1998],1.07,2.14,4.65 (active)
CAPDVVCCSMAGNASASA [HC2119],-0.96 (inactive),1.32,-0.361 (inactive)
CARSERDVLLAGNASASA [FS-3077],1.87,-0.515 (inactive),0.482 (inactive)
CARSARPLVQAGNASASA [FS-2085],-2.45 (inactive),0.432 (inactive),-1.67 (inactive)
CARSARDVSSAGNASASA [FS-2302],9.56 (active),8.78 (active),6.82 (active)
CARSARDTAQAGNASASA [FS-3168],5.29 (active),5.99 (active),5.11 (active)
CAGSWSTVSSAGNASASA [HC1362],0.499 (inactive),-0.166 (inactive),-0.172 (inactive)
CARSARKSNFAGNASASA [FS-3073],-1.18 (inactive),0.463 (inactive),-0.0584 (inactive)
CASVAHDGAGAGNASASA [HC1556],-0.273 (inactive),-3.13 (inactive),0.415 (inactive)
CADHRRSVDSAGNASASA [FS-2628],-1.5 (inactive),0.662 (inactive),1.77
CARDVVCCSMAGNASASA [HC2113],0.281 (inactive),-1.32 (inactive),2.45
CARCRRSVSSAGNASASA [FS-2548],4.14 (active),2.68,3.73 (active)
CAYVGGPLTNAGNASASA [HC1501],-0.238 (inactive),-0.463 (inactive),-0.523 (inactive)
CAQRVEFLVQAGNASASA [HC1470],-0.81 (inactive),1.84,0.832 (inactive)
CAARGSPPSVAGNASASA [HC1256],0.929 (inactive),-0.707 (inactive),1.93
CAETITLPQDAGNASASA [HC897],-1.02 (inactive),0.648 (inactive),-1.05 (inactive)
CAHVVTSTWVAGNASASA [HC2155],-1.33 (inactive),0.00684 (inactive),-0.368 (inactive)
CASTACSAHLAGNASASA [HC2503],0.199 (inactive),1.42,-0.356 (inactive)
CARMAWDMMMAGNASASA [HC319],-0.311 (inactive),-0.626 (inactive),-0.966 (inactive)
CATLPALSTGAGNASASA [HC501],-1.14 (inactive),0.758 (inactive),-0.483 (inactive)
CALKVPYFVRAGNASASA [HC614],-0.584 (inactive),0.223 (inactive),0.218 (inactive)
